# Compound activity (PubChem)
# Shown are actives, neighbours in structure and some others; about 2.3% of the full set was active somewhere.
# ANO1 block: TMEM16A chloride channel inhibitors, primary screen, cell-based, HTS; HEK293 TMEM16A/YFP iodide influx fluorescence, ionomycin; 310,000 compounds, 1.2% hits; normalized B-score (activity score, 25-100; higher = stronger inhibition) at 10 µM;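 active means ratio plate-corrected score three or more library SD toward inhibition, starting fluorescence score within five deviations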;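 further: score derived from kinetic fluorescence span divided by baseline fluorescence per well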
# CHT allo act: CHT positive allosteric modulators, primary screen, cell-based, membrane potential dye, choline EC20; High affinity choline transporter 1 (Homo sapiens), Q9GZV3; CHT-expressing cells; hits give high values; LV-AA mutant CHT in HEK293 cells; B-score at 10 µM; 310,000 compounds, 0.49% hits;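 active means initial fluorescence not abnormally high and integrated response B-score, plate-corrected, over 3 SD above library mean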
# TMEM16A act: TMEM16A chloride channel activators or potentiators, primary screen, cell-based, HTS; Anoctamin-1 (Mus musculus), Q8BHY3; HEK293 TMEM16A/YFP-H148Q/I152L, iodide quench fluorescence; hits give low values; B-score at 10 µM; 340,000 compounds, 0.3% hits;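 active means fluorescence-ratio B-score plate-corrected deviation score at least 3 library SD below zero, with starting fluorescence score within 5 deviations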;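 further: channel opened by trigger with iodide after compound preincubation; score built on the fluorescence ratio of max minus min over baseline; more negative score means more quench and so TMEM16A activation or potentiation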
# CHT inh: inhibitors of human choline transporter CHT; High affinity choline transporter 1 (Homo sapiens), Q9GZV3; CHT-expressing cells, membrane potential dye, choline response; hits give low values; B-score at 10 µM; 310,000 compounds, 0.86% hits; AID 488975, 2010;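 active means B-score over 3 SD under the library average, and starting fluorescence ratio not unusually high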;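 further: choline stimulus applied at its EC90 after an EC20 pre-addition; B-score computed on integrated fluorescence ratio after choline addition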
# CHT inh conf: CHT inhibitors, confirmation, cell-based, membrane potential dye, duplicate. shares compounds with CHT inh. 2,400 compounds, 70% hits. AID 493221, 2011. CHT-expressing cells, choline membrane potential dye; LV-to-AA substituted CHT, HEK293 cells. CHT activity remaining % of control (hits give low values), % at 10 µM;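 active means choline transporter activity left, mean of duplicates at 10 µM, below buffer-only control mean minus 3 SD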;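 further: depolarization triggered by choline at its EC90 following an EC20 pre-addition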
# HEK293 CHT ctr: membrane potential effects in parental HEK293, counter-screen for CHT inhibitor project, cell-based, membrane potential dye; shares compounds with CHT inh; choline response; active = decrease or increase beyond buffer ±3SD; membrane potential ratio readout (active if shifted either direction beyond buffer ±3SD; no single direction) at 10 µM; 2,400 compounds, 4% hits;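 further: parental cells lack the transporter so any hit is non-specific; ratio is peak minus trough fluorescence over baseline after EC90 choline challenge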
# Hits are given with their value; 0 = inactive; - = not tested or not shown.
SMILES,ANO1 block,CHT allo act,TMEM16A act,CHT inh,CHT inh conf,HEK293 CHT ctr
N#Cc1cccc(NC(=O)COC(=O)c2cc(S(=O)(=O)Nc3ccccc3Cl)ccc2O)c1,-,-,0,-,-,-
CC1(C)C(C=C(Cl)Cl)C1C(=O)Nc1ccc(S(=O)(=O)Nc2ncccn2)cc1 (centres undefined),0,0,0,-5.1,33%,0
Cc1c(Br)c([N+](=O)[O-])nn1CC(=O)NCc1ccco1,0,0,0,0,-,-
CC(C)NC[C@H](O)c1ccc(O)c(O)c1,0,0,0,0,39%,0
Cc1ccnc2nc(C(=O)OCC(=O)Nc3ccccc3C(C)(C)C)nn12,0,0,0,0,-,-
Clc1cccc(Cl)c1CNC1CCCC1,0,0,0,-5.5,11%,-10
Cc1occc1C(=O)N/N=C/c1sc(N2CCOCC2)nc1-c1ccccc1,0,0,0,-9.1,0,0
Cc1cc(NC(=O)CCC(=O)N(Cc2ccccc2)C2(C(=O)NC3CCCCC3)CCCC2)no1,0,0,0,-5.6,0,0
CN1CCN(C(=S)c2ccc(OCC(=O)Nc3cccc(C(F)(F)F)c3)cc2)CC1,0,0,0,-6.23,0,0
CCOC(=O)c1sc(=S)n(-c2ccccc2)c1N,0,0,0,0,-,-
CC[N+](C)(C)CCN(Cc1ccc(Cl)cc1)c1ccccn1,0,0,0,0,-,-
CCNC(=O)[C@H]1O[C@@H](n2cnc3c(N)nc(NCCc4ccc(CCC(=O)O)cc4)nc32)[C@H](O)[C@@H]1O,0,0,0,-5.3,46%,0
Cc1cccc(N2CCN(C(=O)COc3cc(=O)n(C)c4ccccc34)CC2)c1C,0,0,0,-13,31%,0
O=C(NCc1ccccc1Cl)c1ccc2nnsc2c1,0,0,0,0,-,-
Cc1ccccc1C(N)=O,-,-,0,-,-,-
O=C(CCl)Nc1ncc(S(=O)(=O)c2ccc([N+](=O)[O-])cc2)s1,-,-,0,-,-,-
CC(C)n1c(O)c(N=NC(=O)CNC(=O)Cc2ccc(Cl)cc2)c2ccccc21,0,0,0,-8,36%,0
N#CC(/C(=N/S(=O)(=O)c1cccs1)c1ccccc1)c1nc2ccccc2[nH]1 (centres undefined),0,0,0,0,-,-
COc1cccc(CNc2ccc(N3CCC(C)CC3)cc2)c1OC,0,0,0,-5.4,54%,0
O=C(NC1CCN(Cc2ccccc2)CC1)c1ccc(S(=O)(=O)NCc2ccco2)cc1,0,0,0,0,-,-
CC1CCN(CCNC(=O)CCS(=O)(=O)c2ccc(Br)cc2)CC1,0,0,0,-5.3,0,0
O=C(NN1C(=O)/C(=C/c2cccs2)SC1=S)c1ccncc1,0,0,0,-10,7.4%,0
CCn1cc(C(=O)NCCCN2CCC(C)CC2)c(=O)c2cc(S(=O)(=O)N(C)C3CCCCC3)ccc21,0,0,0,-6.5,39%,0
Cc1ccc[n+](CC(=O)c2ccc(Br)cc2)c1,0,0,0,-10,4.2%,0
COc1ccc(N2CCN(CCCNC(=O)CN3C(=O)COc4ccccc43)CC2)cc1,0,0,0,0,-,-
SMILES,ANO1 block,CHT allo act,TMEM16A act,CHT inh,CHT inh conf,HEK293 CHT ctr
Cc1ccc(S(=O)(=O)/N=C2\C=C(Nc3cccc(C(=O)O)c3)C(=O)c3ccccc32)cc1,25,0,0,-5.9,41%,2.5
CCN(CC)CCCn1c2c(c(SCC(=O)N3CCc4ccccc43)nc1=O)CCC2,0,0,0,-8,42%,0
O=S(=O)(Nc1nc2ccccc2nc1NCc1ccco1)c1ccc(F)cc1,0,0,0,-6.2,0,0
Nc1ccc(N(CCO)CCO)cc1,0,0,0,0,-,-
Cc1ccc(Nc2cc(C(=O)NCCCN3CCOCC3)c3ccccc3n2)cc1C,0,0,0,0,62%,0
COc1ccc(NC(=O)c2cc3c(COC(C)=O)cnc(C)c3oc2=Nc2cccc(C(=O)O)c2)c(OC)c1,0,0,0,0,-,-
CC(OC(=O)CCN1C(=O)C2CC=CCC2C1=O)C(=O)Nc1cccc(Cl)c1 (centres undefined),0,0,0,0,-,-
CCOC(=O)Cc1csc(N/C(=N/S(=O)(=O)c2ccc(F)cc2F)c2ccccc2)n1,0,0,0,-6.8,63%,0
COc1cc2c(cc1OC)[C@H](C)N(C(=O)COc1ccccc1)CC2,0,0,0,0,-,-
COCCCNC(=O)c1ccc(OC)c(OC2CCN(C(C)C)CC2)c1,0,0,0,-6,36%,0
CC(Sc1nc(N)cc(=O)[nH]1)C(=O)NNC(=O)c1cccc(Cl)c1 (centres undefined),-,-,0,-,-,-
Cc1nn2c(N3CCN(CCO)CC3)c3c(nc2c1-c1ccccc1)CCCC3,0,0,0,-9,31%,0
O=C(Nc1ccc(Cl)cc1)Nc1ccc(N2CCC(C(F)(F)F)CC2)nc1,0,0,0,-6.1,0,0
CC(C)(C)OC(=O)[C@H](Cc1ccccc1)NC(=O)c1nc[nH]c1C(=O)N1CCNCC1,-,-,0,-,-,-
CCOC(=O)C(=Cc1c[nH]c2ccc(S(=O)(=O)N(C)C)cc12)C(=O)OCC,0,0,0,-6.4,33%,0
COc1ccc(-c2ccc(-c3noc(-c4ccccc4OC)n3)c(OC)n2)cc1,0,0,0,-5,0,0
CCOC(=O)C(O)(CC(=O)c1ccc(Cl)cc1)C(=O)OCC,0,0,0,0,-,-
COc1cccc(CCNC(=O)c2ccc(OC)c(OC3CCN(C(C)C)CC3)c2)c1,0,0,0,-13,12%,0
CCOC(=O)c1cc2cc(F)ccc2nc1C,0,0,0,0,-,-
Cc1nn2c(NCCOCCO)c3c(nc2c1-c1ccccc1)CCCC3,0,0,0,-5.2,31%,0
CC(=O)/C=C/c1ccc2ccccc2n1,0,0,0,-5.3,0,0
O=C(CSc1nc2ncc(Cl)cc2[nH]1)N(Cc1ccccc1)C1CCS(=O)(=O)C1 (centres undefined),0,0,0,0,-,-
CN(/N=C/c1cc(Cl)cc(Cl)c1O)C(=S)NC(C)(C)C,100,0,0,-5.4,68%,0
O=C(NCCc1ccccc1)C(=O)NCC(c1ccco1)N1CCOCC1 (centres undefined),0,0,0,0,-,-
CCN(CC)c1ccc(/C=N/NC(=O)c2ccco2)c(O)c1,0,0,0,-5.2,0,0
NS(=O)(=O)c1ccc(CCNC(=O)CNC(=O)c2ccccc2F)cc1,0,0,0,0,-,-
Cc1c(Br)c(C(F)(F)F)nn1CC(=O)NCc1ccco1,0,0,0,-7.7,0,0
